# Experimental data from PubChem BioAssay AID493170 (National Center for Advancing Translational Sciences (NCATS), 2011).
# Inconclusive results are not listed. Where a call stands in place of a potency, no number is given. The source made the active and inactive calls. Calls follow the shape of the dose curve; as a rule, active = well fitted inhibition curve with a large enough effect; inconclusive = small, poorly fitted or top-dose-only effect, or effect the other way; inactive = flat fitted curve, though single readings scatter.
# Molecular target: Ubiquitin carboxyl-terminal hydrolase 2 (Homo sapiens) (UniProt O75604)
# Sequence (O75604 whole entry, looked up): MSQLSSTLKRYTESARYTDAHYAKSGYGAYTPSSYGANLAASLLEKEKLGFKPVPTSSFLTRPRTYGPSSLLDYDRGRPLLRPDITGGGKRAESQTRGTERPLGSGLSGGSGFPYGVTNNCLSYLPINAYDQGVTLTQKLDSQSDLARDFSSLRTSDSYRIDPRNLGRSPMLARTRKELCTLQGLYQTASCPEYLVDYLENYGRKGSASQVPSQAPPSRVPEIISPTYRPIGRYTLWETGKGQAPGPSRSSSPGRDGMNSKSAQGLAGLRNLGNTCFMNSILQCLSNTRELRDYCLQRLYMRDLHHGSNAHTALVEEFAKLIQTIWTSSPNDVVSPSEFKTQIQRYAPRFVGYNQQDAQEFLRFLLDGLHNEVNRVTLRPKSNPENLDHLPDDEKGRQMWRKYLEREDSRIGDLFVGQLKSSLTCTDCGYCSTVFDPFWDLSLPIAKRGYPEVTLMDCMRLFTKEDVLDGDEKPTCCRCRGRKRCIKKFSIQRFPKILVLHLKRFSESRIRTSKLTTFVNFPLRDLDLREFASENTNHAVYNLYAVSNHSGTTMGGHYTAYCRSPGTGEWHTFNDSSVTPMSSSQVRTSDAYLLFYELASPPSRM
# Test: Ub-rhodamine 110 based assay for inhibitors Ubiquitin-specific Protease USP2a; also: nearly all actives have a fitted effect of over 50% in size
# Settings: USP2a Ub-rhodamine110 cleavage, fluorescence; series mostly up to 38.3 µM
# In short: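 5 nM USP2a preincubated with compounds for 30 min at RT in 20 mM Tris-HCl pH 8.0, 2 mM CaCl2, 2 mM beta-mercaptoethanol, 0.05% CHAPS. Cleavage of 150 nM Ub-rhodamine 110 read kinetically (Ex 485/Em 531) for 7 min.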
# Potency is read from the fitted curve at half-maximal effect.
row,Structure (SMILES),Potency
1,CCN(C[C@H]1N[C@@](CC)(C(=O)OC)[C@H]2C(=O)N(Cc3ccccc3)C(=O)[C@@H]12)C(=O)Nc1ccc(C)cc1,inactive
2,O=C(Cc1ccc(S(=O)(=O)N2CCOCC2)s1)Nc1nc2c(s1)CCCC2,6.31 µM (active)
3,COc1ccccc1N1CCN(c2cc(C)nc3nc(C)nn23)CC1,inactive
4,COc1ccc(-c2noc(CSc3nnc(Cc4ccccc4)n3-c3ccc(Cl)cc3)n2)cc1,inactive
5,Cc1ccc(S(=O)(=O)Nc2cc(C)c(O)c(S(=O)(=O)c3ccc(C)cc3)c2)cc1,inactive
6,COc1ccc(-n2c(=S)[nH]c3cc(C(=O)Nc4cc(OC)c(OC)c(OC)c4)ccc3c2=O)c(OC)c1,inactive
7,O=C(N/N=C1\CC(c2ccccc2)Oc2ccccc21)c1ccc(O)cc1 (centres undefined),inactive
8,COc1ccc(-c2nc(C#N)c(NCC3CCCO3)o2)cc1OC (centres undefined),inactive
9,C=C(CCC(=O)c1ccccc1)C(=O)c1ccccc1,inactive
10,O=C(CC(C(=O)O)C1CCCO1)NCCc1ccc2c(c1)OCO2 (centres undefined),inactive
11,O=C(NCCc1ccccc1)c1ccc2nc(-c3ccco3)c(-c3ccco3)nc2c1,5.01 µM (active)
12,C#CCOCCOCCOCCNc1nc(N2CCN(C(=O)CCCCCCCCCCNC(=O)Cn3cc(CCCCCN)nn3)CC2)nc(N2CCN(C(=O)CCCCCCCCCCNC(=O)[C@H](CO)n3cc(CCCCCN)nn3)CC2)n1,inactive
13,O=C(Nc1nnc(SCC(=O)N2CCCC2)s1)C1CC(=O)N(c2ccc(F)cc2)C1 (centres undefined),11.2 µM (active)
14,COc1cc(C2C(C#N)=C(N)Oc3c2ccc2ccccc32)ccc1OCC(=O)Nc1cccc(C)c1 (centres undefined),inactive
15,Cc1ccc(C)c(OCC(=O)Nc2cc(NC(=O)COc3cc(C)ccc3C)cc(C(=O)O)c2)c1,11.2 µM (active)
16,COc1ccc(C(=O)OCC(=O)c2c[nH]c3ccccc23)c(OC)c1,inactive
17,CCCCCCCCCCOC(=O)Cn1c(COc2cccc(C)c2)[n+](C)c2ccccc21,inactive
18,COc1ccc(N(C(=O)C(C)C)S(=O)(=O)c2ccc(Cl)cc2)cc1,inactive
19,Cc1cc2c(c(=O)n1CC1CCCO1)C(c1ccco1)C(C#N)=C(N)O2 (centres undefined),inactive
20,CC(=O)Nc1ccc(Nc2cc(C)nc(Nc3ccc(NC(C)=O)cc3)n2)cc1,inactive

row,Structure (SMILES),Potency
1,CC(=O)C1=C(O)C(=O)N(c2nnn(C)n2)C1c1cccs1 (centres undefined),inactive
2,O=C(O)CN1C(=O)/C(=C\c2ccccc2OCc2ccc(Cl)cc2Cl)SC1=S,10 µM (active)
3,O=C(O)c1cccc2c1C(=O)c1ccc(-c3ccc(F)cc3OCc3ccccc3)cc1S2(=O)=O,11.2 µM (active)
4,O=C(COC(=O)c1cccc(S(=O)(=O)N2CCc3ccccc32)c1)NC1CCS(=O)(=O)C1 (centres undefined),inactive
5,COc1cc(OC)cc(-c2c(C#Cc3ccsc3)c3cc(-c4ccc(OC)c(OC)c4)ccc3n2C)c1,inactive
6,CC(=O)COc1ccc2c(-c3ccccc3)cc(=O)oc2c1,inactive
7,Cc1ccc(NC(=O)CSc2nnc(COc3ccc(C#N)cc3)n2-c2ccccc2)cc1C,inactive
8,Cc1cc(SCC(=O)NC2CCCCC2)nc2ccccc12,inactive
9,CC(C)(C)C1CCC(=NNC(=O)CN(c2ccccc2)S(C)(=O)=O)CC1 (centres undefined),inactive
10,CCOc1ccc(NC(=O)c2cccc(-n3cnnn3)c2)cc1,inactive
11,CN1CCN(S(=O)(=O)c2ccc(N3CCN(S(=O)(=O)/C=C/c4ccccc4)CC3)nc2)CC1,inactive
12,CCOc1cc(/C=C2\C(=O)N(c3nc(-c4ccc(Br)cc4)cs3)N=C2c2ccccc2)ccc1O,3.16 µM (active)
13,COC(=O)c1c(O)c2c([nH]c1=O)CCCC2,inactive
14,O=C(NC1CCCCC1)C(c1ccco1)N(C(=O)c1csnn1)c1cccc(F)c1 (centres undefined),inactive
15,O=C(CSc1nc(O)cc(=O)n1-c1ccccc1)NC1CCCCC1,inactive
16,CC(C)Cn1c(SCC(N)=O)nnc1-c1cccc(S(=O)(=O)N2CCOCC2)c1,inactive
17,O=C(CCc1nc(-c2ccccc2F)no1)NC1CCCCCC1,inactive
18,Cc1ccc(C)c(S(=O)(=O)N2CCN(C(=O)/C=C/c3ccco3)CC2)c1,10 µM (active)
19,C[C@@H]1CN([C@H](C)CO)C(=O)Cc2cc(NS(=O)(=O)c3ccc(Cl)cc3)ccc2O[C@H]1CN(C)Cc1ccc(C(F)(F)F)cc1,10 µM (active)
